# Compound activity from PubChem.
# ELG1 genotox: inducers of genotoxicity in HEK293T ELG1-luciferase cells; HEK293T ELG1-luciferase reporter, luminescence, 16 h; Potency, µM (doses to about 46 µM), without a hit: at the highest dose activity change, positive = activation, usual class: activators; actives 1.3% (n = 330,000); also: % of control where 0% means no effect; nearly all actives have a fitted effect of over 60% in size
#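 ELG1-luciferase HEK293T cells, 2,000/well; compound pinned in; 16 hr, 37 °C, 5% CO2; ONE-Glo, 30 min RT; luminescence on CCD imager.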
# Rab9 prom act: activates the Rab9 promoter; Huh7 Rab9 promoter-luciferase reporter, luminescence, 24 h; Potency, µM (top dose mostly 9.22 µM), without a hit: top-dose activation, negative = inhibition, hits mostly activators; actives 2.8% (n = 320,000); also: % of control where 0% means no effect; nearly all actives have a fitted effect of over 60% in size
#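 Stable Rab9-luc Huh7, 1500 cells/well, 2 h settle; cmpd in DMSO, 24 h, 37 °C/5% CO2; luciferase reagent 10 min RT; luminescence.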
# FLuc counter: firefly luciferase modulation, counter-screen for miR-21 project. P08659. purified FLuc, Km substrates, luminescence inhibition. Potency, µM (series often up to 57.5 µM), inactives show top-dose activity change, negative = inhibition, most hits filed as inhibitors. actives 6.9% (n = 360,000). AID 588342;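 also: plate controls were vehicle for no effect and reference inhibitor for full effect; nearly all actives have a fitted effect of over 55% in size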
# Target sequence (P08659 whole entry, looked up): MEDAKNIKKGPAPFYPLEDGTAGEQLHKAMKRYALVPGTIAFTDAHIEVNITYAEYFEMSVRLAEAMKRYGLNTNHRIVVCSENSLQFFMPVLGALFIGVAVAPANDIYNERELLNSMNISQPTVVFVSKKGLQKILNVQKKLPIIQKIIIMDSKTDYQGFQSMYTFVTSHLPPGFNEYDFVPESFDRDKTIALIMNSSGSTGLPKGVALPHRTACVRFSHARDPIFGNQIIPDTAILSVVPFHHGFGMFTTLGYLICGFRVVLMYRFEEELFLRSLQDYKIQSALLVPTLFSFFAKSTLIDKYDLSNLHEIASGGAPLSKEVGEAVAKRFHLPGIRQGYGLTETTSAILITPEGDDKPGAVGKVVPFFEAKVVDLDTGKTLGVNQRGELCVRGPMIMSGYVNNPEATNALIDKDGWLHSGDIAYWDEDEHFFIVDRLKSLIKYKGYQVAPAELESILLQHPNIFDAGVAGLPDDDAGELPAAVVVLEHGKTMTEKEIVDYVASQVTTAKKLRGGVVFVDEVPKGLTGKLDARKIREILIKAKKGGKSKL
#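 Purified P. pyralis luciferase (10nM final) with 10uM D-luciferin and 10uM ATP (Km levels) in 50mM Tris acetate pH 7.5, 10mM Mg acetate, 0.01% Tween-20, 0.05% BSA; qHTS 6-point titration, ~60 µM downward; luminescence read.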
# SMN2 splice up: SMN2 splice variant enhancement. HEK293 SMN2-luciferase splicing reporter, luminescence, 30-36 h. Potency, µM (highest dose often 46.1 µM), inactives show at the top dose activity change, positive = activation, most hits filed as activators. actives 2.8% (n = 210,000). AID 1458; also: % of control where 0% means no effect; nearly all actives have a fitted effect of over 55% in size
#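 HEK293 cells carry an SMN2 […]–luciferase reporter in which exon 7 inclusion puts luciferase in frame. Cells were plated 10-12 h before compound addition, then incubated 30-36 h at 37C. ONE-Glo luminescence was read; sodium butyrate at 4.5 mM final served as control.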
# NPC1 prom act: activates the NPC1 promoter; Huh7 NPC1 promoter luciferase reporter, 24 h; Potency, µM (doses to about 9.22 µM), for the others: top-dose activation, actives largely listed as activators; actives 2.4% (n = 320,000); also: % of control where 0% means no effect; nearly all actives have a fitted effect of over 60% in size
#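 Luminescence from an NPC1 promoter-driven luciferase reporter in stably transfected Huh7 cells was measured after 24 h compound treatment at 37 °C, followed by 10 min ambient incubation with luciferase detection reagent.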
# Luc counter: Kinase-Glo luciferase inhibition (counter-screen) | Q27757 | Kinase-Glo luciferase, ATP luminescence, 8 min | Potency, µM (doses to about 38.3 µM), inactives show at the top dose activity change, negative = inhibition, most hits filed as inhibitors | actives 0.28% (n = 200,000); also: % is scaled to controls: 0 for no effect and ±100 for the full control effect; nearly all actives have a fitted effect of over 60% in size
#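 Recombinant Kinase-Glo luciferase, 10 uM ATP (linear range), luciferin; imidazole pH 7.2 / KCl / MgCl2 / Tween / BSA buffer; 8 min RT; luminescence.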
# An asterisk follows results filed as active; ? = inconclusive; · = no result shown; [ ] = another dose, or the depositor's remark. This is a sample that favours compounds with a hit; in the whole collection about 7.5% have one here. Calls follow the shape of the dose curve; as a rule, active = well fitted curve in the direction sought with a large enough effect; inconclusive = small, poorly fitted or top-dose-only effect, or another doubt; inactive = no such curve, though single readings can be large; an effect the other way counts as inactive or inconclusive. Potency is read from the fitted curve at half-maximal effect.
SMILES,ELG1 genotox,Rab9 prom act,FLuc counter,SMN2 splice up,NPC1 prom act,Luc counter
Cc1nc(-c2cccnc2)sc1C(=O)N/N=C/c1ccccc1Cl,2.3%,1.0%,-6.0%,·,-1.4%,·
CCOC(=O)c1cc(-c2ccc(F)cc2)n(CCC(=O)Nc2ccccc2OC)c1C,·,·,-3.7%,·,·,·
COc1cccc(-c2nnc(SCC(=O)N3CCOCC3)o2)c1,10.3%,3.98µM*,?,21.3%,?,-0.3%
COc1cc(/C=C/c2cc(C(=O)O)c3ccccc3n2)ccc1OC(F)F,3.3%,3.16µM*,0.426µM*,·,3.16µM*,·
Cc1ccc(OCC(=O)OCC(=O)c2cccc([N+](=O)[O-])c2)cc1C,14.4%,4.7%,1.6%,·,1.5%,·
Cc1ccc(NC(=O)c2ccc(OC(=O)COc3ccc(Cl)cc3C)cc2)cc1,?,3.55µM*,?,12.6µM*,3.98µM*,-4.3%
O=C(OCC1COc2ccccc2O1)c1ccccc1F (stereo not drawn),10.6%,2.1%,6.01µM*,-0.8%,1.4%,-6.2%
C/C=C/c1ccc(OCCSc2nc(C)cc(=O)[nH]2)c(OC)c1,?,9.2%,13.5µM*,10.0%,-7.4%,14.1%
Cc1cc(C(F)(F)F)c(C#N)c(SCC(=O)Nc2nc3ccccc3s2)n1,0.231µM*,0.398µM*,1.2µM*,-87.9%,1.26µM*,2.4%
COC(=O)c1ccccc1NC(=O)c1cccc(COc2ccccc2Cl)c1,?,0.447µM*,16.9µM*,11.2µM*,?,-1.4%
COc1ccc2nc(NC(=O)CNS(=O)(=O)c3cccs3)sc2c1,1.1%,-6.5%,?,-4.8%,2.4%,0.6%
O=C(c1ccccc1)c1cnc(-c2ccccc2)s1,2.06µM*,0.316µM*,1.2µM*,12.6µM*,0.501µM*,-24.7%
O=C(O)Cn1c(O)c(C=Nc2ccccc2)sc1=S,-2.3%,4.5%,?,-12.9%,-4.8%,-2.2%
Cc1ccc(NC(=S)NNc2ccc([N+](=O)[O-])cc2S(=O)(=O)Nc2ccccc2C(=O)O)cc1C,0.7%,-12.3%,?,-5.7%,-8.1%,-10.1%
Fc1ccc(/C=N/Nc2ncnc3nc[nH]c23)cc1F,20.6µM*,27.9%,?,?,29.5%,-26.8%
CCc1ccc(NC(=O)c2cc(-c3ccc4c(c3)OCO4)on2)cc1,3.2%,-4.0%,-3.5%,·,-4.8%,·
CC(=C/c1ccc(C(C)C)cc1)/C=N/NC(=O)CSc1ccccn1,?,2.82µM*,?,2.8%[1.84 µM],?,-2.0%
O=C(NC1CCCCC1)N1CCc2ccccc21,14.6µM*,?,19µM*,12.6µM*,?,-5.0%
O=C(CN1C(=O)NC2(CCCCCC2)C1=O)NCCc1ccc(F)cc1,-4.2%,-1.5%,1.6%,·,0.4%,·
CCOC(=O)C1=C(CN2CCN(c3ccccc3F)CC2)NC(=O)NC1c1ccc(OC)cc1 (stereo not drawn),·,·,-11.5%,·,·,·
COc1cccc(-c2cc(CC3(O)CCN(CCCc4ccccc4)CC3)on2)c1,-2.4%,-8.3%,-2.0%,·,0.0%,·
CC(=O)c1c(C)[nH]c(C(=O)NCCc2ccccc2)c1C,?,1.26µM*,10.7µM*,11.2µM*,2.51µM*,-5.0%
O=C(N/N=C/c1c[nH]c2ccccc12)c1cccc(O)c1,17.3%,-4.4%,10.7µM*,·,-0.3%,·
COc1cc(/C=N/NC(=O)Cn2nnc3ccccc32)ccc1O,-0.2%,11.5%,-6.1%,9.7%,-3.4%,-1.5%
CCCCn1c(N)c(N(CC(C)C)C(=O)C2CCN(S(=O)(=O)c3ccc(C)cc3C)CC2)c(=O)[nH]c1=O,-3.8%,-4.0%,1.7%,·,2.9%,·
SMILES,ELG1 genotox,Rab9 prom act,FLuc counter,SMN2 splice up,NPC1 prom act,Luc counter
COC(=O)c1sccc1NC(=O)c1ccc(C(C)C)cc1,15.3%,3.55µM*,10.7µM*,·,28.4%,·
Cc1ccc2nc(-c3ccc(NC(=O)Cc4ccccc4)cc3)sc2c1,·,·,10.7µM*,?,·,·
CC(C)COc1ccc(C(=O)Nc2ccc([N+](=O)[O-])cc2)cc1,-0.3%,20.7%,-8.9%,-0.6%,17.1%,-0.9%
CC1CCc2c(sc3nnn(CC(=O)Nc4cccc(C(F)(F)F)c4)c(=O)c23)C1 (stereo not drawn),·,·,-16.3%,5.6%,·,·
COc1ccc(CC(=O)N/N=C(/C)c2ccco2)cc1,-0.2%,-3.4%,-0.4%,·,-11.4%,0.2%
Cc1ccc(CN2C(=O)c3ccccc3S(=O)(=O)c3ccc(C(=O)OCC4CCCO4)cc32)cc1 (stereo not drawn),·,·,-1.1%,·,·,·
COC(=O)c1scc(-c2ccc(C)cc2)c1S(=O)(=O)N1CCN(c2cccc(Cl)c2)CC1,·,·,1.9%,·,·,·
O=C(CSc1ncccc1-c1nc2ccccc2[nH]1)N1CCc2ccccc21,?,2.82µM*,7.57µM*,-37.7%,?,-12.8%
Clc1cccc(-n2ncc3c(N4CCCCCC4)ncnc32)c1,·,·,1.69µM*,·,·,·
C=CCNC(=O)c1onc(CSc2ccccc2C)c1C(=O)O,0.5%,-5.6%,-15.8%,0.8%,-1.8%,-4.1%
Cc1ccc(-c2nc(-c3ccncc3)no2)c(Cl)c1,0.461µM*,?,0.477µM*,·,0.631µM*,·
CCOC(=O)c1sc(NC(=O)CSc2nncn2C)nc1C,?,?,?,16.1%,10.0%,0.7%
O=C1/C(=C/c2cccc([N+](=O)[O-])c2)CSc2ccc(Cl)cc21,6.9%,-2.6%,-13.4%,·,-1.0%,·
O=C(O)/C=C/C(=O)Nc1ccccc1C(=O)OCC(=O)c1ccc2c(c1)OCCO2,12.4%,15.5%,0.19µM*,-0.9%,1.9%,?
Cc1onc(-c2ccccc2Cl)c1-c1nc(-c2ccncc2)no1,1.9%,-4.3%,0.3%,-11.3%,1.0%,-0.4%
Cc1ccc(-n2ncc3c(Nc4ccc(Oc5ccccc5)cc4)ncnc32)cc1,·,·,-6.0%,·,·,·
O=C(N/N=C/c1ccc(O)cc1)c1cc(C23CC4CC(CC(C4)C2)C3)[nH]n1,4.1%,10.4%,13.5µM*,·,-2.1%,·
O=C(CC1SC(=O)NC1=O)Oc1ccc(/C=N/NC(=O)c2ccccc2O)cc1 (stereo not drawn),8.5%,17.2%,16.9µM*,·,2.9%,·
Clc1cccc(-n2ncc3c(N4CCCCC4)ncnc32)c1,·,·,0.426µM*,·,·,·
Cc1ccc(NC(=O)C2CCCN(C(=O)c3ccc(Cl)cc3)C2)cc1 (stereo not drawn),0.7%,27.0%,?,-6.7%,2.1%,0.6%
CC1CCC(C(C)C)C(=O)/C1=C/c1ccc(N)cc1 (stereo not drawn),?,1.58µM*,10.7µM*,·,1.58µM*,·
CCOC(=O)c1cc(-c2ccc(C)cc2)nn1Cc1ccccc1,·,·,7.57µM*,?,·,·
Cc1ccsc1CCN1C(=O)N(c2ccc(F)cc2)C(=O)C1CC(=O)Nc1ccccc1 (stereo not drawn),·,·,-13.8%,7.7%,·,·
COc1ccc2c(c1)CCc1c(C(=O)Nc3ccc(C#N)cc3)noc1-2,·,·,-2.2%,18.3%,·,·
c1ccc(Cc2nnc3sc(-c4ccc5c(c4)OCCO5)nn23)cc1,?,?,13.5µM*,4.2%,8.9%,0.8%
O=C(O)c1cc([N+](=O)[O-])ccc1N1CCCCC1,0.4%,0.9%,-1.5%,-1.1%,-1.2%,8.4%
Cc1ccc(C)c(S(=O)(=O)NCC(c2ccco2)S(=O)(=O)c2ccc(F)cc2)c1 (stereo not drawn),·,·,4.0%,·,·,·
